Several values for one entry are separate records, joined by “and”; a condition that tells them apart may be missing. Equal entries are not always repeated. Records with an inconclusive call do not appear. The source holds several records for some structures; these can differ, active in one and inactive in another. Activity calls are given as the source filed them. Unless noted, calls come from the whole dose curve; as a rule, active = well fitted curve in the direction sought with a large enough effect in the repeat runs; inconclusive = weak or mixed curves; inactive = no such curve, though single readings can be large; an effect the other way counts as inactive or inconclusive.

We go through 29 compounds from PubChem BioAssay (Tox21).

Test [1] is described as follows: qHTS assay to identify small molecule agonists of the peroxisome proliferator-activated receptor delta (PPARd) signaling pathway - cell viability counter screen (AID 743211). Note: nearly all actives have a fitted effect of over 55% in size. A digest of the protocol:
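qHTS cell viability: PPARd-bla HEK293H; 17 h cpd, 37C; CellTiter-Glo, luminescence at 30 min RT.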
In general terms: qHTS replaces the single test concentration by a dilution series.

For test [2], the target named is Peroxisome proliferator-activated receptor delta (Homo sapiens) (UniProt Q03181). Briefly: qHTS assay to identify small molecule agonists of the peroxisome proliferator-activated receptor delta (PPARd) signaling pathway (AID 743212; calls by dose curve). A digest of the protocol: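 A PPARd-bla HEK293H line with beta-lactamase under an Upstream Activator Sequence is treated with compounds at 37 C. Substrate loading for 2 h at room temperature precedes the fluorescence measurement.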
Chain of Peroxisome proliferator-activated receptor delta (Homo sapiens) (Q03181 whole entry, looked up): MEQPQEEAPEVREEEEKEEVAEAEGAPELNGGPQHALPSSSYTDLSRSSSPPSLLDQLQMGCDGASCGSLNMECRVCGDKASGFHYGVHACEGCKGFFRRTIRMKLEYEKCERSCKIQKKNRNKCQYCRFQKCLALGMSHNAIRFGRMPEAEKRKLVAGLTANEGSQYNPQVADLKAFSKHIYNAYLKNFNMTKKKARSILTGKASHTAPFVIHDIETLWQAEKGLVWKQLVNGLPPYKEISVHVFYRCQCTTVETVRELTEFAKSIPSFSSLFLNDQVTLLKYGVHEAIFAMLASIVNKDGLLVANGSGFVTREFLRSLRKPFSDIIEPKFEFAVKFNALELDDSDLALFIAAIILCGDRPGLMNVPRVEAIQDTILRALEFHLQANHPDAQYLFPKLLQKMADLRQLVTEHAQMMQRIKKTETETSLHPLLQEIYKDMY

Test [3] is described as follows: qHTS assay to identify small molecule antagonists of the peroxisome proliferator-activated receptor delta (PPARd) signaling pathway - cell viability counter screen (AID 743213). Note: nearly all actives have a fitted effect of over 50% in size. A digest of the protocol: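 Cytotoxicity counter screen: CellTiter-Glo luminescence read 30 min after addition, in the same wells as the reporter assay. There, PPARd UAS-bla HEK293H cells (3000/well) were treated 17 h at 37 C with compound and 300 nM L165041.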

Test [4] is described as follows: qHTS assay to identify small molecule agonists of the farnesoid-X-receptor (FXR) signaling pathway - cell viability counter screen (AID 743218). Note: nearly all actives have a fitted effect of over 45% in size. Note: potency is the fitted concentration of half-maximal effect. A digest of the protocol: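 After 16 h at 37 C with test compounds, FXR-bla HEK 293T cells were given LiveBLAzer B/G substrate for 2 h at RT and then CellTiter-Glo; luminescence was taken after 30 min.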
Test [5] is described as follows: qHTS assay to identify small molecule antagonists of the farnesoid-X-receptor (FXR) signaling pathway - cell viability counter screen (AID 743221; active = well fitted cell-killing curve with a large enough effect in the repeat runs, not every such curve was filed as active; note: nearly all actives have a fitted effect of over 50% in size). A digest of the protocol: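 After a 5 h settling period, FXR-bla HEK 293T cells receive compound and chenodeoxycholic acid (50 uM final) and incubate 16 h at 37 C; CellTiter-Glo luminescence, read after 30 min at room temperature, reports cell viability.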

Test [6] deals with Vitamin D3 receptor (Homo sapiens) (UniProt P11473). Nature of the test: qHTS assay to identify small molecule agonists of the vitamin D receptor (VDR) signaling pathway (AID 743222; calls by dose curve). A digest of the protocol: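 VDR-bla cells were seeded, left 4 h, treated with compounds in DMSO for 16 h, incubated 2 h at RT with B/G FRET substrate, and read for fluorescence.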
Chain of Vitamin D3 receptor (Homo sapiens) (P11473 whole entry, looked up): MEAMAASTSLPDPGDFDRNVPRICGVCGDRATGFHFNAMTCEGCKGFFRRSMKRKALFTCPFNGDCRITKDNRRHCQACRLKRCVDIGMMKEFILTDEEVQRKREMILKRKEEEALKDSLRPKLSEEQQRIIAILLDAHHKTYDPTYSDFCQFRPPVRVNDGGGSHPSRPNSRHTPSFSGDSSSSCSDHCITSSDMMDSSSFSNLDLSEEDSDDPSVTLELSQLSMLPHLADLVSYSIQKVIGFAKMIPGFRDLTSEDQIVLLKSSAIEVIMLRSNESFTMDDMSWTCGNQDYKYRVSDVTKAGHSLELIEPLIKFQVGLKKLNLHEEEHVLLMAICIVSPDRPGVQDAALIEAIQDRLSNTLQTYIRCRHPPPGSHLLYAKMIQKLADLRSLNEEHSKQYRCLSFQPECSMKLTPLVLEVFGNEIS
For test [7] the target is unchanged. Nature of the test: qHTS assay to identify small molecule antagonists of the vitamin D receptor (VDR) signaling pathway (AID 743223; active = well fitted inhibition curve with a large enough effect in the signal ratio in the repeat runs, not every such curve was filed as active; the % refers to the signal ratio). An outline of the steps:
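Reporter line VDR-bla; stimulus 1alpha,25-(OH)2 vitamin D3, 3 nM final; compound co-addition, 16 h 37C/5% CO2; LiveBLAzer B/G substrate 2 h RT; fluorescence intensity.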

The target in test [8] is Peroxisome proliferator-activated receptor delta (Homo sapiens) (UniProt Q03181). Nature of the test: qHTS assay to identify small molecule antagonists of the peroxisome proliferator-activated receptor delta (PPARd) signaling pathway (AID 743215; active = well fitted inhibition curve with a large enough effect in the signal ratio in the repeat runs, not every such curve was filed as active; the % refers to the signal ratio;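 note: cells stimulated with agonist L165041 at 300 nM final during compound exposure; series mostly up to about 62 µM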). A digest of the protocol: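 With L165041 present at 300 nM final, compounds were incubated 17 h at 37 C on PPARd UAS-bla HEK293H cells. A FRET-based beta-lactamase substrate was then applied for 2 h at room temperature and fluorescence intensity recorded.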

In test [9] the target is Bile acid receptor (Homo sapiens) (UniProt Q96RI1). Briefly: qHTS assay to identify small molecule antagonists of the farnesoid-X-receptor (FXR) signaling pathway (AID 743217; active = well fitted inhibition curve with a large enough effect in the signal ratio in the repeat runs, not every such curve was filed as active; the % refers to the signal ratio). A digest of the protocol:
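In this cell-based antagonist screen, inhibition of CDCA-driven (50 uM final) UAS-beta-lactamase expression in HEK 293T cells was measured by FRET fluorescence following 16 h compound exposure at 37 °C.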

For test [10] the target is unchanged. Briefly: qHTS assay to identify small molecule agonists of the farnesoid-X-receptor (FXR) signaling pathway (AID 743220; active = well fitted activation curve with a large enough effect in the signal ratio in the repeat runs, not every such curve was filed as active; the % refers to the signal ratio). An outline of the steps:
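Beta-lactamase reporter under UAS control in GeneBLAzer FXR HEK 293T cells (5000/well) measured with LiveBLAzer FRET substrate after 2 h at room temperature. Compound exposure lasted 16 h at 37C.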
% is set by controls: 0 for no effect and ±100 for the full control effect.

Chain of Bile acid receptor (Homo sapiens) (Q96RI1 whole entry, looked up): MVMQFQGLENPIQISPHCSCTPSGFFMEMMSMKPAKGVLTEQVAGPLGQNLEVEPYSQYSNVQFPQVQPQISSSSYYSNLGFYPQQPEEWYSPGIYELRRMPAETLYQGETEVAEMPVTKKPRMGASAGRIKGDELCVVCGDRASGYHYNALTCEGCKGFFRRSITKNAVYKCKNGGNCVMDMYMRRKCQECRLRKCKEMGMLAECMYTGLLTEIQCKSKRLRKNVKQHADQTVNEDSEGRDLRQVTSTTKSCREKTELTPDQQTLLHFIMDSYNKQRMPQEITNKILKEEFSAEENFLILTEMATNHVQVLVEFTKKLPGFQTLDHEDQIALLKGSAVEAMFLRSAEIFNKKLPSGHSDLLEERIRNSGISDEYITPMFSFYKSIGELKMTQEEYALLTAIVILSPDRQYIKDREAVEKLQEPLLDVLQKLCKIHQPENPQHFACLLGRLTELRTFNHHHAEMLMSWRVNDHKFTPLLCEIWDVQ

Consider `O=C(Oc1ccccc1)c1ccc(O)cc1`, for which the Potency result in [1], in test [3], in [4], in [5], in test [6] and in [7] was “inactive” each time. Moreover, the compound was called inactive in [2].
Consider `C=C(C#N)C(=O)OCC`, for which the Potency entry in [1], in test [3], in [4] and in [5] was “inactive” each time. The result in [2] was inactive.
On to `CC(C)(N=C=O)c1cccc(C(C)(C)N=C=O)c1`, for which the Potency entry in test [1], in [3], in [5] and in test [6] was “inactive” in each case. Further, the compound was classed as inactive in test [2] and in [8].
`NCCNCCNCCNCCN`: the Potency result in test [1], in test [3], in test [4], in test [5] and in test [6] was “inactive” throughout. In addition, the compound was classed as inactive in [2] and in [8]. Further, the activity change, negative = inhibition in test [7] is 2.31% [at 6.95 µM] (inactive).
As for `OCCOCCOCCOCCO`, the Potency entry in [1], in test [3], in [4], in [5], in test [6] and in test [7] was “inactive” each time. The result in test [2] and in test [8] was inactive.
Consider `CCCCCCCCC`, for which the Potency entry in test [1], in [3], in test [4], in [5] and in [6] was “inactive” each time. The outcome in [2] and in [8] was inactive.
On to `O=C1CCCCC1`, for which the Potency entry in [1], in test [3], in test [4], in [5], in test [6] and in test [7] was “inactive” in each case. Also, the outcome in [2] and in test [8] was inactive.
Consider `COCC(=O)O`, for which the Potency entry in [1], in test [3], in test [4], in test [5] and in [6] was “inactive” throughout. The compound was called inactive in test [2] and in test [8].
`CC[Si](OC(C)=O)(OC(C)=O)OC(C)=O`: the Potency result in [1], in [3], in [4], in [5] and in [6] was “inactive” throughout. Moreover, the call in [2] and in [8] was inactive.
As for `CCC(=O)O`, the Potency entry in [1], in [3], in test [4], in [5] and in test [6] was “inactive” in each case. For the same compound, the compound was called inactive in test [2] and in test [8].
In the case of `CCc1ccc(O)cc1`, the Potency entry in [1], in [3], in test [4], in test [5] and in [6] was “inactive” throughout. The call in [2] and in [8] was inactive.
As for `Cc1ccc(C(=O)O)o1`, the Potency result in [1], in test [3], in [5] and in test [6] was “inactive” each time. Moreover, the compound was classed as inactive in [2] and in test [8].
Consider `CCCCC(CC)COC(=O)/C=C\C(=O)OCC(CC)CCCC` (stereo unspecified), for which the Potency entry in [1], in test [3], in test [4], in [5], in test [6] and in [7] was “inactive” each time. Further, the result in test [2] and in test [8] was inactive.
As to `NS(=O)(=O)c1cc2c(cc1Cl)NC=NS2(=O)=O`, the Potency entry in test [1], in [3], in test [4], in test [5], in test [6] and in [7] was “inactive” each time. The outcome in test [2] and in test [8] was inactive.
In the case of `OC1CCCC1`, the Potency entry in test [1], in test [3], in [4], in test [5], in test [6] and in test [7] was “inactive” in each case. In addition, the compound was called inactive in [2] and in test [8].
On to `O=[N+]([O-])c1cccc(Cl)c1`, for which the Potency entry in test [1], in test [3], in test [4], in test [5] and in [6] was “inactive” in each case. Besides, the compound was called inactive in test [2] and in test [8].
With `C=C1C2CCC(C2)C1(C)C` (stereo unspecified), the Potency entry in test [1], in test [3], in [4], in test [5], in test [6] and in [7] was “inactive” each time. In addition, the compound was called inactive in test [2] and in test [8].
As for `CCCCC(CC)COC(C)=O` (stereo unspecified), the Potency result in test [1], in test [3], in test [4], in test [5] and in test [6] was “inactive” in each case. Besides, the compound was classed as inactive in test [2] and in test [8].
As for `Cc1ccc(C)c(C)c1`, the Potency entry in test [1], in test [3], in test [4], in test [5], in test [6] and in test [7] was “inactive” in each case. In addition, the call in [2] and in test [8] was inactive.
For the compound `C=C(C)C(=O)OCCC[Si](OC)(OC)OC`, the Potency result in test [1], in [3], in test [4] and in [5] was “inactive” in each case. The compound was classed as inactive in [2] and in [8].
Take `CS(=O)(=O)c1ccc([C@@H](O)[C@@H](CO)NC(=O)C(Cl)Cl)cc1`: the Potency entry in test [1], in test [3], in test [4], in [5] and in [6] was “inactive” throughout. Besides, the compound was called inactive in test [2] and in test [8].
Turning to `CCCCC(CC)C(=O)OCCOCCOCCOC(=O)C(CC)CCCC` (stereo unspecified), the Potency entry in test [1], in [3], in test [4], in [5] and in test [6] was “inactive” each time. The compound was classed as inactive in test [2] and in test [8].
On to `CCCCC/C=C\C/C=C\CCCCCCCC(=O)OC`, for which the Potency entry in [1], in [3] and in test [5] was “inactive” in each case. For the same compound, in test [2], the outcome was inactive. Further, the Potency entry in [4] was “inactive and 54.9 µM (active)”.
With `Cn1c([N+](=O)[O-])cnc1COC(N)=O`, the Potency entry in [1], in test [3], in test [4], in test [5] and in [6] was “inactive” each time. Besides, the outcome in test [2] and in test [8] was inactive.
On to `CCCCCCCCCCC=CC1CC(=O)OC1=O` (stereo unspecified), for which the Potency result in [1], in [3], in test [4], in test [5], in test [6] and in test [7] was “inactive” throughout. For the same compound, the outcome in [2], in [9] and in test [10] was inactive.
For the compound `CCOC(=O)C1OC1c1ccccc1` (stereo unspecified), the Potency result in test [1], in test [3], in test [4], in test [5], in test [6] and in [7] was “inactive” throughout. For the same compound, the outcome in test [2] and in test [8] was inactive.
Turning to `ClC1=C(Cl)C(Cl)(Cl)C(Cl)=C1Cl`, the Potency entry in test [1], in test [3], in [4], in [5], in [6] and in [7] was “inactive” throughout. Besides, the result in test [2] and in test [8] was inactive.
In the case of `CCCCCCCCCC(=O)O`, the Potency entry in [1], in test [3], in [4], in test [5] and in test [6] was “inactive” in each case. Besides, in test [8], the compound was called inactive.
For the compound `Oc1ccc2ccccc2c1N=Nc1ccccc1`, the Potency result in test [1], in [3], in test [4] and in test [5] was “inactive” throughout. Further, the compound was called inactive in [9] and in [10].
